Each structure is given as a SMILES string. Compounds without any hit were thinned out: in the full panel of roughly 83,000, 20% have a hit.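 Interpretation: 100, growth as untreated; towards 0, rising growth inhibition; 0, no net growth; 0 to -100, cell death. Compounds scoring below 10 were considered active.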 Active and inactive are the calls of the source.

The results in this text go back to PubChem BioAssay (NCI).

In this test the test system is HL-60(TB) leukemia. The experiment in a line: NCI-60 one-dose screen, 48 h (100 = growth as untreated, 0 = no growth, -100 = all killed). As to conditions: 10 µM unless noted.
Regarding `C=C1C(=O)O[C@H]2[C@H]1CC/C(CNC(=O)Cc1c[nH]c3ccccc13)=C\CC[C@@]1(C)O[C@@H]21`, the growth was -52.4% (active). As to `C=CC(=O)Nc1cccc(-c2nc(SC)nc(NCc3ccccc3)c2C#N)c1`, the growth was 50% (inactive). In the case of `O=C(/C=C(O)/C=C/c1cccc2[nH]ccc12)/C=C/c1cccc2[nH]ccc12`, the growth is 39.4% (inactive). For the compound `Nc1ccc(-c2ccc(N)c(Br)c2)cc1Br`, the growth was 7.99% (active).

Turning to `N#Cc1cnn2c(-c3ccc(Cl)cc3)nc(NCCc3ccccc3)nc12`, the growth is 85.1% (inactive). For the compound `CC1(C)OC(=O)C(=Cc2cccc(Br)c2)C(=O)O1`, the growth was 83.4% (inactive).

`COc1ccc(-c2c[nH]c(C(=O)O)c2-c2cc(OC)c3c(c2OC)OCO3)cc1`: the growth is 105% (inactive). As for `CCCCCN1C=C/C(=C\C(=O)N(C)c2cccc3ccccc23)c2ccccc21`, the growth was 97.1% (inactive).

Take `O=C(CCCn1c(=O)c2sc3ccccc3c2n2nnc(-c3ccccc3)c12)NCCc1cnc[nH]1`: the growth was 82.9% (inactive). To `COc1ccc(/C=C/C(c2cc(OC)c(OC)c(OC)c2)n2ccnc2)cc1O` (centres undefined) belongs -36.6% (active); to `COc1ccc2cn3c4ccc(O)cc4[nH]c(=O)c3c2c1`, -7.42% (active); to `Cc1ccc(-c2nc3c(c(-c4ccccc4)nn3-c3ccccc3)c(-c3ccc(O)cc3)c2C#N)cc1`, 33% (inactive). Consider `OC(Cc1cc(CC(O)(C(F)(F)F)C(F)(F)F)nc(CC(O)(C(F)(F)F)C(F)(F)F)c1)(C(F)(F)F)C(F)(F)F`, for which the growth is -24.5% (active). To `COc1ccccc1CNCCCN1C(=O)c2ccc3c4c(ccc(c24)C1=O)C(=O)N(CCCOCCCCOCCCN)C3=O` belongs -50.2% (active).
